Screening results deposited in PubChem BioAssay by several laboratories.
In the library only some 3.9% were active in any assay of this set; here they are far more common.
HIF activator = HIF pathway transcriptional activation; U2OS HRE-luciferase reporter, luminescence; normalized: DMSO 0%, desferrioxamine 100%; activation, % at 7.5 µM (by protocol); actives 0.32% (n = 300,000); AID 1910;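 active = mean activation of at least 10% of the iron chelator positive control signal, with at least half of replicates also reaching 10%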
PLC-beta3 inh = PLC-beta3 (human) inhibition, primary screen. inhibition, % at 12.2 µM. Purified PLC-beta3, fluorogenic substrate, fluorescence. Q01970. actives 0.18% (n = 370,000)
AHR activator = activates the human aryl hydrocarbon receptor | P35869 | AHR-responsive luciferase reporter cells, luminescence | activation, % at 5 µM | actives 2.5% (n = 320,000) | AID 2796; in the data active = activation above about 47%
HGIII-sPLA2 inh = Blocks human group III sPLA2 activity. Q9NZ20. QFRET BODIPY PC-A2 liposome hydrolysis, fluorescence. inhibition, % at 12.2 µM. actives 0.56% (n = 370,000). AID 743126;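 active = inhibition above mean plus 3 SD of compounds lying within the high and low control bounds, cut at about 19% in these data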
Yeast superoxide = lowers age-related superoxide in aged yeast cells; S. cerevisiae aged cells, superoxide DHE fluorescence; hits give low values; superoxide response (% of plate mean), % at 10 µM; actives 0.18% (n = 330,000);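 active = superoxide response under a set limit, about three screen SD below normal, cut at about 65% in these data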;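 note: yeast aged for seven days with compound at 30 °C before DHE staining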
PLCg1 inh = PLC-gamma1 (human) inhibition, primary screen; actives 0.84% (n = 370,000); AID 720700; inhibition, % at 12.2 µM; purified PLC-gamma1, fluorogenic substrate, fluorescence; P19174; in the data active = inhibition above about 9.5%
PLCgamma1 ctr = counter-screen for PLC-beta3 inhibitors: inhibitors of human PLC-gamma1; shares compounds with PLCg1 inh; purified PLC-gamma1, fluorogenic substrate, fluorescence; inhibition, % at 12.3 µM; actives 3.1% (n = 3,300); in the data active = inhibition above about 9.5%
PLCb3 confirm = human PLC-beta3 inhibition, confirmation | shares compounds with PLCg1 inh | purified PLC-beta3, fluorogenic substrate fluorescence | inhibition, % at 12.3 µM | actives 1% (n = 3,300)
Hits are given with their value; i = inactive; nt = not tested or not shown. Cut-off read from the data, not from the text of the source, unless noted: active = inhibition above about 11%; inactive = the rest.

SMILES	HIF activator	PLC-beta3 inh	AHR activator	HGIII-sPLA2 inh	Yeast superoxide	PLCg1 inh	PLCgamma1 ctr	PLCb3 confirm
Cc1cc(C(=O)N2CCCC(C(=O)c3cccc4ccccc34)C2)nc(C)n1 (stereo not given)	i	i	i	i	i	10	i	i
N#Cc1ccc(C(=O)Oc2coc(CSc3ncccn3)cc2=O)cc1	nt	i	nt	i	nt	i	nt	nt
CC(C)C(NC(=O)c1ccccc1)C(=O)OCC(=O)N1CCN(c2ccccc2)CC1 (stereo not given)	nt	i	i	i	i	11	i	i
C=CCn1c(Cc2cccs2)nnc1SCC(=O)Nc1ccc(C)cc1	nt	i	nt	i	nt	i	nt	nt
Cc1ccc(C(=O)NCCN2C3=NC[C@@H](Cc4ccccc4)N3C[C@H]2Cc2ccc(O)cc2)cc1Br	i	i	i	i	nt	9.9	i	i
Oc1cccc(-c2ccc3nccn3c2)c1	nt	i	nt	i	nt	i	nt	nt
COC(=O)C1=C(C)N(Cc2ccccc2)C(=NCc2cccc(C(F)(F)F)c2)N[C@H]1c1cccc(F)c1	i	i	i	i	nt	13	i	i
O=C(Nc1ccc(Cl)cc1F)c1cc(S(=O)(=O)N2CCCCC2)ccc1F	nt	i	i	i	i	12.1	i	i
O=C(Cc1cccs1)NC1CCCCN(Cc2ccc(Cl)cc2)C1=O (stereo not given)	nt	i	nt	i	nt	i	nt	nt
C=CCN(C(=O)CNC(=O)c1ccco1)C(C(=O)NC1CCCCC1)c1ccc(F)cc1 (stereo not given)	i	i	i	i	i	10	i	i
Cc1cccc(OC(C)C(=O)NC2CCS(=O)(=O)C2)c1C (stereo not given)	i	nt	i	nt	i	nt	nt	nt
O=C1CC(N2CCN(Cc3ccccc3)CC2)C(=O)N1c1ccccc1 (stereo not given)	i	i	i	i	i	11	i	i
COc1ccccc1CCn1cnc(-c2ccc(F)cc2F)c1CC(C)C	nt	i	nt	i	nt	i	nt	nt
Cc1cc(C)c2sc(N)nc2c1	nt	i	i	i	i	i	nt	nt
Cc1[nH]n(-c2ccccc2)c(=O)c1N=Nc1c(Cl)cccc1Cl	i	nt	i	nt	i	nt	nt	nt
Clc1ccc2c(c1)-c1ccccc1C1=NCCN12	nt	i	nt	i	nt	i	nt	nt
Cc1onc(-c2c(F)cccc2Cl)c1C(=O)N1C=CC(C(F)(F)Cl)=NCC1	i	11	i	i	i	13	i	i
COc1cc(C(N)=O)ccc1OCc1ccccc1	i	11	i	i	i	i	i	i
CN(CC(=O)NC1CC1)S(=O)(=O)c1ccc(F)cc1	nt	i	i	i	i	i	nt	nt
CCCCC(=O)Nc1ccc(C(=O)Nc2cccnc2)cc1	i	i	i	i	i	10.0	i	i
COc1cccc(/C=N/N2CCN(C)CC2)c1	i	i	i	i	i	i	nt	nt
CCc1ccc(NC(=O)C2=CC(c3cccs3)=NS(=O)(=O)N2C)cc1	i	i	i	i	i	16	i	i
COC(=O)c1ccc(/C=C/c2c(-c3ccsc3)sc3ccccc23)cc1	i	i	i	i	i	i	nt	nt
Cc1cc(NC(=O)CSc2cn(CC(=O)N(C(C)C)C(C)C)c3ccccc23)no1	i	i	i	i	i	12	i	i
C=CCNC(=S)N1CCN(Cc2ccc3c(c2)OCO3)CC1	i	i	i	i	i	i	nt	nt
N=c1sccn1CC(=O)NCCc1ccc(Cl)cc1	i	i	i	i	i	10.1	i	i
CN(CCNC(=O)c1cc2c(=O)n(C)c3ccccc3c2n1C)Cc1ccccc1	i	i	i	i	i	i	nt	nt
O=C1Nc2cnc(Cl)nc2Nc2ccc(Cl)cc21	nt	i	nt	i	nt	i	nt	nt
Cc1cc(NC(=O)COc2ccccc2C(N)=O)no1	nt	i	i	i	i	9.5	i	i
